Source: PubChem BioAssay (NCATS)
“And” between values parts separate entries of the source, which are not always exact repeats. Equal entries are not always repeated. Values without a mark were called inactive. Records with an inconclusive call do not appear. A call without a number means that no potency is given here. The source made the active and inactive calls. Unless noted, calls follow the shape of the dose curve; as a rule, active = well fitted curve in the direction sought with a large enough effect; inconclusive = small, poorly fitted or top-dose-only effect, or another doubt; inactive = no such curve, though single readings can be large; an effect the other way counts as inactive or inconclusive.

How the values were obtained:
[1] = Cell Viability - MRC5 (AID 434; calls by dose curve;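 also: potency is read from the fitted curve at half-maximal effect; cells exposed to compound for 40 hours at 37 °C; potency reflects cytotoxicity seen as loss of intracellular ATP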); conditions: MRC5 lung fibroblast viability, qHTS
How it was run: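 qHTS cytotoxicity in human lung fibroblast MRC5 cells; 40 hr treatment, 37 °C; cellular ATP by luciferase luminescence; DMSO = 0%, 100 uM tamoxifen = 100% inhibition; Hill-fit AC50.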

[2] = Cellular Toxicity (caspase-3) HepG2 (AID 654); conditions: HepG2 caspase-3 activation, luminescence; series mostly up to 92.2 µM;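 also: cells exposed to compound for 16 hours before reading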
How it was run: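 qHTS, HepG2, 1500 cells/well, complete medium; cpd 16 h 37 °C; Caspase-Glo 3/7, 20 min RT; lum. Norm: DMSO vs 100 uM tamoxifen; AC50 Hill fit.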

[3] = Cellular Toxicity (caspase-3) HUV-EC-C (AID 656); conditions: HUV-EC-C cells, caspase-3 activation (apoptosis); series mostly up to 92.2 µM
How it was run: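 Read-out: luminescence proportional to caspase 3/7 activity, measured 20 min after adding Caspase-Glo 3/7 reagent. Cells (HUV-EC-C) had received compound for 16 hr at 37°C. Increases relative to DMSO and 100 uM tamoxifen gave concentration-response AC50 values.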

[4] = Cellular Toxicity (caspase-3) SHSY5Y (AID 657); conditions: SH-SY5Y caspase-3 activation; series mostly up to 91.7 µM
How it was run: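 Cells plated and incubated 5 h at 37 °C, dosed over a concentration range, incubated 16 h, then given Caspase-Glo 3/7 reagent for 1 h at room temperature before luminescence reading. Staurosporine (10 uM) defined full stimulation.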

[5] = Cellular Toxicity (caspase-3) BJ (AID 658); conditions: BJ fibroblasts, luminescence; Potency: caspase-3 activation; series mostly up to 91.7 µM
How it was run: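 Readout: Caspase-Glo 3/7 luminescence increase in BJ cells after 16 hr treatment at 37 °C. Staurosporine and tamoxifen served as positive controls; AC50 values came from Hill modelling of data normalized to DMSO and 10 uM staurosporine.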

[6] = Cellular Toxicity (caspase-3) MRC-5 (AID 659); conditions: MRC-5 cells, luminescence, normalized: DMSO 0%, 10 µM staurosporine 100%; series mostly up to 91.7 µM
How it was run: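 Concentration-dependent caspase 3/7 activation is measured in human normal lung fibroblasts (MRC-5) following 16-hour treatment. AC50 values come from standard Hill-equation modeling of luminescence normalized to DMSO and 10 uM staurosporine.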

[7] = Cellular Toxicity (caspase-3) Mesangial (AID 660); conditions: mesangial cells, normalized: DMSO 0%, 100 µM tamoxifen 100%; series mostly up to 91.7 µM;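 also: cells exposed to compound for 16 h before the caspase read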
How it was run: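 Concentration-response qHTS: compound-induced rise in caspase 3/7 luminescence in human mesangial cells after 16 h, normalized to DMSO and 100 uM tamoxifen controls.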

[8] = Cellular Toxicity (caspase-3) SK-N-SH (AID 661); conditions: SK-N-SH caspase-3 activation, qHTS, DMSO as zero, staurosporine as full; series mostly up to 91.7 µM
How it was run: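 Caspase 3/7 activation is measured as a luminescence increase from aminoluciferin released by substrate cleavage in SK-N-SH cells after 16 hr compound treatment; values are AC50 from concentration-response curves.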

[9] = Cellular Toxicity (caspase-3) H-4-II-E (AID 663); conditions: H-4-II-E rat hepatoma; Potency: caspase-3 activation; series mostly up to 92.2 µM;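 also: cells exposed to compound for 16 hr before readout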
How it was run: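 Apoptosis induction is scored as increased luminescence from caspase 3/7 substrate cleavage in rat hepatoma H-4-II-E cells exposed to compound for 16 hr. Activity is scaled between DMSO and 100 uM tamoxifen.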

[10] = Cellular Toxicity (caspase-3) Hek293 (AID 664); conditions: HEK293 caspase-3 activation, DMSO = 0%, 100 µM tamoxifen = 100%; at 92.2 µM (top of the series);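 also: cells exposed to compound for 16 h at 37 °C before readout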
How it was run: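 Activation of caspase-3/7 is measured as increased luminescence from cleaved peptide-aminoluciferin substrate in HEK293 cells treated 16 hours at 37 °C. AC50 values come from Hill-equation fits of concentration-response data.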

[11] = Cellular Toxicity (caspase-3) N2a (AID 665); conditions: N2a cells, luminescence, normalized: DMSO 0%, 10 µM staurosporine 100%; series mostly up to 92.2 µM;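 also: compound exposure lasted 16 h at 37 °C before readout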
How it was run: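 Plated mouse neuroblastoma N2a cells received titrated compounds for 16 h in complete medium. Caspase activity was then detected with a peptide-aminoluciferin luminescent reagent.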

[12] = Cellular Toxicity (caspase-3) Renal Proximal Tubule (AID 667); conditions: renal proximal tubule cells, primary cells freshly taken from rat; Potency: caspase-3 activation; series mostly up to 91.7 µM;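 also: cells exposed to compound for 16 hours at 37 °C before detection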
How it was run: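 In qHTS format, rat primary proximal tubule cells seeded at 1000 per well are exposed to compounds for 16 hours at 37 °C. An increase in Caspase-Glo 3/7 luminescence indicates caspase activation.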

[13] = MultiTox-Fluor Cytotoxicity Assay - LYMP1-001 - Dead Cells (AID 946); conditions: LYMP1-001 lymphoblastoid cells, dead-cell protease fluorescence; series mostly up to 92.2 µM; also: potency is read from the fitted curve at half-maximal effect
How it was run: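 AC50 from Hill fit of concentration-response; data normalized to DMSO (basal) and 15 uM tetraoctylammonium bromide (100%). LYMP1-001 lymphoblastoid cells, 2500/well, 16 hr compound at 37 C; dead-cell protease fluorescence, Ex/Em 485/520.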

[14] = MultiTox-Fluor Cytotoxicity Assay - LYMP1-003 - Dead Cells (AID 961); conditions: LYMP1-003 lymphoblastoid cells, dead-cell protease fluorescence; series mostly up to 92.2 µM; also: nearly all actives have a fitted effect of over 70% in size; also: potency is read from the fitted curve at half-maximal effect
How it was run: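 Human lymphoblastoid LYMP1-003 cells (2500/well) were treated with compounds for 16 hr at 37 C in complete medium. Dead-cell protease release was read by bis-AAF-R110 fluorescence (Ex/Em 485/520). AC50 came from Hill fits, normalized to DMSO and 15 uM tetraoctylammonium bromide.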

[15] = MultiTox-Fluor Cytotoxicity Assay - LYMP1-003 - Live Cells (AID 962); conditions: LYMP1-003 lymphoblastoid cells, MultiTox-Fluor live-cell protease fluorescence; series mostly up to 92.2 µM;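 also: cytotoxic hits lower the live-cell protease signal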
How it was run: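 Cells plated at 2500 per well and incubated 5 hr; compounds added and incubated 16 hr at 37 C; MultiTox-Fluor reagent added for 60 min at room temperature; fluorescence of liberated AFC measured at 405/510 nm.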

[16] = Cell Viability - LYMP1-003 - Assay at 24 hr (AID 963); conditions: LYMP1-003 lymphoblastoid cell viability; series mostly up to 92.2 µM
How it was run: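 Acute toxicity in LYMP1-003 lymphoblastoid cells: 24 hr compound treatment at 37 C, ATP measured with CellTiter-Glo after 30 min at room temperature. AC50 derived by fitting the Hill equation to qHTS titrations.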

[17] = Cell Viability - LYMP1-002 - Assay at 24 hr (AID 993); conditions: LYMP1-002 lymphoblastoid cells viability; series mostly up to 92.2 µM
How it was run: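 qHTS, LYMP1-002 lymphoblastoid, 24 h cpd, 37 C, CellTiter-Glo ATP luminescence; AC50 via Hill eq.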

[18] = qHTS Assay for Identification of Small Molecule Inducers of Hypoxia Response (AID 2120; active = well fitted curve in the direction sought with a large enough effect in the signal ratio, with a control signal flat, not every such curve was filed as active; the % refers to the signal ratio); conditions: hypoxia response reporter cells, beta-lactamase ratio readout; series mostly up to 104 µM
How it was run: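 Induction of beta-lactamase reporter activity was measured in CellSensor HRE-bla ME-180 cells after 17 h compound treatment at 37 degrees C, using CCF4 substrate and the 460nm/530nm emission ratio to derive AC50 values.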

[19] = molecular target: Peroxisome proliferator-activated receptor alpha (Homo sapiens) (UniProt Q07869); test: qHTS assay for small molecule agonists of the peroxisome proliferator-activated receptor alpha (PPARalpha) signaling pathway (AID 651778); conditions: PathHunter PPARalpha complementation, chemiluminescence, 6 h; max response: hits give high values
How it was run: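 Chemiluminescence from complemented enzyme reported PPARalpha activation in cells after 6 hr of compound treatment at 37 C. The detection reagent was incubated for 60 min at room temperature, and compounds were scored as agonists.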

[20] = qHTS assay for cell viability of the p53RE-bla HCT-116 cell line (AID 743292); conditions: p53RE-bla HCT-116 viability, ATP luminescence, 16 h; series mostly up to 95 µM; also: nearly all actives have a fitted effect of over 55% in size
How it was run: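 Intracellular ATP of p53RE-bla HCT-116 cells measured by luciferase luminescence following 16 h compound incubation at 37 C; DMSO-only wells served as vehicle controls.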

Chain of Peroxisome proliferator-activated receptor alpha (Homo sapiens) (Q07869 whole entry, looked up): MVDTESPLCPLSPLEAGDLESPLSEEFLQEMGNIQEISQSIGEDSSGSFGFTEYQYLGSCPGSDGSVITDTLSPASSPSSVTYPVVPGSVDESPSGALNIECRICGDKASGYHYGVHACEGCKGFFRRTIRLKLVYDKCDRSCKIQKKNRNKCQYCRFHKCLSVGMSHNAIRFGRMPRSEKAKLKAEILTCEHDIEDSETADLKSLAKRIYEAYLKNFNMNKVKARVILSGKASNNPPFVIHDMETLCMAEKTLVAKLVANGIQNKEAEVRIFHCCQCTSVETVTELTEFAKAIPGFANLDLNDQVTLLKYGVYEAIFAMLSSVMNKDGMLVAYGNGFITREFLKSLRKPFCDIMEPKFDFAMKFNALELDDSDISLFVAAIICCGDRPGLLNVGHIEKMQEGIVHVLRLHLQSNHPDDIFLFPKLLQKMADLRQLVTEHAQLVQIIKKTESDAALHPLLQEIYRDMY

O=[N+]([O-])c1cc(Cl)c(Cl)c(Cl)c1Cl
Potency [1]: > 92 µM | Potency [2]: inactive | Potency [3]: inactive | Potency [4]: inactive | Potency [5]: inactive | outcome [6]: inactive | outcome [7]: inactive | outcome [8]: inactive | Potency [9]: inactive | caspase-3 activation [10]: 2.6% | outcome [11]: inactive | Potency [12]: inactive | Potency [13]: 25.1 µM (active) | Potency [14]: 50.1 µM (active) | Potency [15]: inactive | Potency [16]: inactive | Potency [17]: inactive | Potency [18]: inactive | max response [19]: -1.46% | Potency [20]: inactive

NC(=O)Nc1nc2ccccc2[nH]1
Potency [1]: > 92 µM | Potency [2]: inactive | Potency [3]: inactive | Potency [4]: inactive | Potency [5]: inactive | outcome [6]: inactive | outcome [7]: inactive | outcome [8]: inactive | Potency [9]: inactive | caspase-3 activation [10]: -0.34% | outcome [11]: inactive | Potency [12]: inactive | Potency [13]: inactive | Potency [14]: inactive | Potency [15]: inactive | Potency [16]: inactive | Potency [17]: inactive | Potency [18]: inactive | max response [19]: -2.7% | Potency [20]: inactive

O=C1OC(=O)c2ccccc21
Potency [1]: > 92 µM | Potency [2]: inactive | Potency [3]: inactive | Potency [4]: inactive | Potency [5]: inactive | outcome [6]: inactive | outcome [7]: inactive | outcome [8]: inactive | Potency [9]: inactive | caspase-3 activation [10]: 1.71% | outcome [11]: inactive | Potency [12]: inactive | Potency [13]: inactive | Potency [14]: inactive | Potency [15]: inactive | Potency [16]: inactive | Potency [17]: inactive | Potency [18]: inactive | max response [19]: 5.7% | Potency [20]: inactive

Cc1cc2nc(N)sc2cc1C
Potency [1]: > 92 µM | Potency [2]: inactive | Potency [3]: inactive | Potency [4]: inactive | Potency [5]: inactive | outcome [6]: inactive | outcome [7]: inactive | outcome [8]: inactive | Potency [9]: inactive | caspase-3 activation [10]: -7.89% | outcome [11]: inactive | Potency [13]: inactive | Potency [14]: inactive | Potency [15]: inactive | Potency [16]: inactive | Potency [17]: inactive | Potency [18]: inactive | max response [19]: -4.39% | Potency [20]: inactive

O=C=Nc1ccc(Cl)c(Cl)c1
Potency [2]: inactive | Potency [3]: inactive | Potency [4]: inactive | Potency [5]: inactive | outcome [6]: inactive | outcome [7]: inactive | outcome [8]: inactive | Potency [9]: inactive | caspase-3 activation [10]: 9.15% | outcome [11]: inactive | Potency [12]: inactive | Potency [15]: inactive | Potency [16]: inactive | Potency [17]: inactive | Potency [18]: inactive | max response [19]: 21.6% | Potency [20]: inactive

O=Nc1ccc(Nc2ccccc2)cc1
Potency [2]: inactive | Potency [3]: inactive | Potency [4]: inactive | Potency [5]: inactive | outcome [6]: inactive | outcome [7]: inactive | outcome [8]: inactive | caspase-3 activation [10]: -5.38% | outcome [11]: inactive | Potency [12]: inactive | Potency [18]: inactive | max response [19]: -0.677% and -6.11% | Potency [20]: inactive

CCN(CC)c1ccc(N)cc1
Potency [2]: inactive | Potency [3]: inactive | Potency [5]: inactive | outcome [6]: inactive | outcome [7]: inactive | outcome [8]: inactive | Potency [9]: inactive | caspase-3 activation [10]: 18.6% | outcome [11]: inactive | Potency [12]: inactive | Potency [14]: inactive | Potency [15]: inactive | Potency [16]: inactive | Potency [17]: inactive | Potency [18]: inactive | max response [19]: -0.774% | Potency [20]: inactive

CC(/C=C/C=C(C)/C=C/C(=O)O)=C\C=C\C=C(C)\C=C\C=C(C)\C=C\C(=O)O
Potency [1]: > 92 µM | Potency [2]: inactive | Potency [3]: inactive | Potency [4]: inactive | Potency [5]: inactive | outcome [6]: inactive | outcome [7]: inactive | outcome [8]: inactive | Potency [9]: inactive | caspase-3 activation [10]: -7.2% | outcome [11]: inactive | Potency [12]: inactive | Potency [13]: inactive | Potency [14]: inactive | Potency [15]: inactive | Potency [16]: inactive | Potency [17]: inactive | Potency [18]: inactive | max response [19]: -2.62% | Potency [20]: inactive

CCOc1ccc2nc(N)sc2c1
Potency [1]: > 92 µM | Potency [2]: inactive | Potency [3]: inactive | Potency [4]: inactive | Potency [5]: inactive | outcome [6]: inactive | outcome [7]: inactive | outcome [8]: inactive | Potency [9]: inactive | caspase-3 activation [10]: 2.81% | outcome [11]: inactive | Potency [12]: inactive | Potency [13]: inactive | Potency [14]: inactive | Potency [15]: inactive | Potency [16]: inactive | Potency [17]: inactive | Potency [18]: inactive | max response [19]: -0.23% | Potency [20]: inactive

O=[N+]([O-])c1cc(N(CCO)CCO)ccc1NCCO
Potency [1]: 67.7 µM | Potency [2]: inactive | Potency [3]: inactive | Potency [4]: inactive | Potency [5]: inactive | outcome [6]: inactive | outcome [7]: inactive | outcome [8]: inactive | Potency [9]: inactive | caspase-3 activation [10]: -3.81% | outcome [11]: inactive | Potency [12]: inactive | Potency [13]: inactive | Potency [14]: inactive | Potency [15]: inactive | Potency [16]: inactive | Potency [18]: inactive | max response [19]: -11.2% and -4.73% | Potency [20]: inactive
